aSyn yeast inh – inhibitors of alpha-synuclein toxicity in yeast; Yeast expressing alpha-synuclein, growth rescue, BacTiter-Glo, 24 h; Potency, µM (series often up to 46.1 µM), without a hit: at the top dose growth rescue (activation), usual class: activators; 370,000 tested, 0.14% active; AID 652106; also: % of control where 0% means no effect; nearly all actives have a fitted effect of over 65% in size
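Galactose-induced alpha-syn yeast (OD600=0.02, raffinose-pregrown) + pinned cpd, 24 hr, 30 deg C; growth by BacTiter-Glo luminescence. Growth restoration scores as activation.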
TDP-43 yeast inh – TDP-43 toxicity inhibition in yeast; TDP-43 expressing yeast growth rescue, BacTiter-Glo, 24 h; 410,000 tested, 1.8% active; Potency, µM (titrated, usually from 46.1 µM), for inactives: top-dose growth rescue (activation), hits mostly activators; AID 652104; also: % of control where 0% means no effect; nearly all actives have a fitted effect of over 50% in size
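Yeast cells expressing TDP-43 under galactose induction are exposed to compounds for 24 hr at 30 deg C. BacTiter-Glo luminescence measures growth, so protective compounds score as activators.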
Abeta yeast res – A-beta toxicity reversal in yeast | AID 1347071 | yeast expressing A-beta42, growth rescue, OD600, 48 h; response scale: 0% DMSO, 100% iron-clioquinol control | Potency, µM (highest dose often 46.1 µM), hits mostly activators | 410,000 tested, 0.063% active; also: nearly all actives have a fitted effect of over 55% in size
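Growth rescue measured by 600 nm absorbance after 48 h yeast culture at 30 C with compound. Values normalized between DMSO and an equimolar ferric chloride plus clioquinol control.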
FUS yeast rescue – suppressors of FUS proteinopathy in yeast; 390,000 tested, 0.24% active; AID 1347120; Potency, µM (top dose mostly 76.6 µM), usual class: activators; S. cerevisiae FUS-expressing, growth rescue, OD600, 24 h;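 also: plate controls were DMSO vehicle for no effect and reference control for full effect; nearly all actives have a fitted effect of over 55% in size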
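Yeast expressing FUS under galactose induction, OD 0.005 in 2% galactose medium; compounds in a dilution series, 24 h at 30C. Growth rescue by absorbance at 600 nm; CP55940 positive control, DMSO negative.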
Numbers without * were called inactive; i = inactive; u = inconclusive; x = not tested or not shown; [ ] = remark or other dose. Shown are actives, neighbours in structure and some others; about 2.1% of the full set was active somewhere. Calls follow the shape of the dose curve; as a rule, active = well fitted curve in the direction sought with a large enough effect; inconclusive = small, poorly fitted or top-dose-only effect, or another doubt; inactive = no such curve, though single readings can be large; an effect the other way counts as inactive or inconclusive. Potency is read from the fitted curve at half-maximal effect.

SMILES	aSyn yeast inh	TDP-43 yeast inh	Abeta yeast res	FUS yeast rescue
CCOC(=O)[C@]12CCCC=C1N(CCC1=CCCCC1)C(=O)[C@H](CC(=O)NCC1CCCCC1)C2	-7%	22µM*	i	u
O=C(CSc1cc(Cl)ccc1Cl)Nc1ccc(N2CCOCC2)cc1	0%	16µM*	i	i
CCOC(=O)c1cnc(SC2CCc3ccccc3C2=O)nc1N (stereo unspecified)	5%	20µM*	i	u
Cc1cc(C)cc(CSc2nnc(C)c(=O)[nH]2)c1	4%	20%	i	i
Clc1ccccc1/C=C/c1nc(-c2cccnc2)no1	-4%	10µM*	i	i
Cc1ccc(O)c(C(=O)/C=C/c2ccc3c(c2)OCCO3)c1	-2%	18µM*	i	i
COc1ccccc1N1CCN(C(=O)c2oc3ccccc3c2N)CC1	x	13µM*	i	i
S=c1[nH]nc(-c2ccc(Cl)cc2)n1/N=C/C=C/c1ccco1	15%	-21%[1.82 µM]	5µM*	u
COc1ccc(S(=O)(=O)N(C)CC(=O)Nc2cccc(C(C)=O)c2)cc1C	-3%	-17%	i	i
COCCNC(=O)c1cc2sccc2n1C	-8%	15%	i	i
O=C(NCCc1csc2nc(-c3ccc(F)cc3)nn12)c1ccco1	x	0%[9.22 µM]	i	i
CN(C(=O)c1ccc2c(c1)C(=O)N(CCC1=CCCCC1)C2=O)C1CCCCC1	7%	22µM*	i	i
Cc1ccc(C2=NN(CC(=O)NC(C)c3ccccc3)C(=O)CC2)cc1 (stereo unspecified)	x	46%	i	i
Cc1cc(N/N=C\c2ccccc2)nc(-c2ccccc2O)n1	-10%	26%	i	i
O=C(CSC1=NS(=O)(=O)c2ccccc21)Nc1ccccc1	u	35µM*	i	i
O=C(CCn1c(=O)c2cccn2c2cccnc21)N1CCN(c2cccc(C(F)(F)F)c2)CC1	x	25µM*	i	i
COc1ccc2c(c1)-c1ccccc1S(=O)(=O)N2C	-6%	11µM*	i	i
COC(=O)[C@]12C[C@H](CC(=O)NCC3CCCCC3)C(=O)N(Cc3ccc4c(c3)OCO4)C1=C[C@H](C(C)C)O[C@@H]2C1CC1	x	x	x	14µM*
CC(=O)c1ccc(C(=O)NC2CCCN(Cc3ccccc3F)C2)s1 (stereo unspecified)	2%	6%	i	i
CCc1ccc(C(C)NC(=O)c2cc(C)oc2C)cc1 (stereo unspecified)	15%	13µM*	i	i
Cc1cc(C)nc(N(C#N)CCOc2ccc(Cl)cc2)n1	-43%	18µM*	i	i
O=C(Nc1ccc(Br)cc1)c1ccc(F)c(S(=O)(=O)NCc2cccs2)c1	u	20µM*	u	i
Cc1[nH]c2ccccc2c1/C=N/Nc1ccccc1[N+](=O)[O-]	-11%	10%	i	i
CC1=C(C(=O)N(C(C)C)C(C)C)CC(CC(=O)NC2CC2)C(=O)N1Cc1ccc(C(C)(C)C)cc1 (stereo unspecified)	-1%	-19%	i	i
CSc1oc(-c2ccc(F)cc2)nc1S(=O)(=O)c1ccccc1	0%	-8%	i	i
SMILES	aSyn yeast inh	TDP-43 yeast inh	Abeta yeast res	FUS yeast rescue
CC(=NO)c1ccc2c(c1)C(=NO)c1ccccc1-2	9%	13µM*	i	x
COc1ccc(/C(O)=C/C(=O)C(=O)Nc2c(C)n(C)n(-c3ccccc3)c2=O)cc1	0%	0%	i	28µM*
Cc1cccc([C@@H]2[C@@H]3C(=O)N(Cc4ccccc4)C(=O)[C@@H]3[C@]3(Cc4ccc(Cl)cc4)C(=O)N(c4cccc(Br)c4)C(=O)N23)c1	-1%	-9%	i	i
O=C(NCc1ccncc1)C(=O)Nc1nc2ccccc2s1	2%	9%	i	i
Cc1ccc2c(c1)-c1cc(C)nn1C(c1sccc1C)N2 (stereo unspecified)	-16%	u	i	i
COc1ccc(S(=O)(=O)Nc2ccc3c(c2)C(=O)N([C@H](C)CO)C[C@H](C)[C@@H](CN(C)S(=O)(=O)c2ccccc2)O3)cc1	13%	0%	i	u
Cc1cccc(N2CCN(C(=O)c3c(C)oc4ncnc(N5CCOCC5)c34)CC2)c1C	x	20µM*	i	i
c1ccc(CSc2ncccn2)cc1	-4%	-12%	i	i
CCc1cc2cc3c(cc2nc1SCC(=O)N1CCN(C(=O)c2ccco2)CC1)OCO3	4%	9%	i	i
CC(=O)OCCCN1C(=O)CCC12CCC(C)CC2 (stereo unspecified)	x	x	x	i
O=C(Nc1nc(-c2ccco2)c(-c2ccco2)s1)C1CCC1	-30%	35µM*	i	i
O=C(/C=C/c1ccccc1)Nn1c(-c2cccs2)nc2ccccc2c1=O	0%	16%	i	i
COc1ccc(C)cc1S(=O)(=O)NCc1cccs1	8%	-16%	i	i
COc1ccc2ncc(S(=O)(=O)c3ccccc3)c(N3CCC4(CC3)OCCO4)c2c1	7%	18µM*	i	i
COc1ccccc1CN(C)C(=O)C(c1ccccc1)c1ccccc1	2%	-3%	i	u
CCOc1ccc(NC(=O)C2=C(C)C(=O)OC23CCC(C)CC3)cc1 (stereo unspecified)	6%	20µM*	u	i
COc1ccc(C(=O)c2ccccc2)cc1Br	3%	13µM*	i	i
COc1ccc(N2CCN(C(=O)c3cc(-c4ccc(F)cc4)[nH]c3C)CC2)cc1	17%	u	i	u
N#Cc1cn(CCOc2ccc(F)cc2)c2ccccc12	28%	20µM*	u	i
O=C(CSc1nc(-c2ccc(F)cc2)cs1)N1CCOCC1	3%	4%	i	i
Cc1cccc(C)c1OCC(=O)Nc1ccc2c(c1)OCCO2	0%	14µM*	i	i
CC(=O)N1N=C(c2cccc(Cl)c2)OC1c1cccc([N+](=O)[O-])c1 (stereo unspecified)	3%	16µM*	i	i
CCC(C)NC(=O)c1sc2nc(C)c(C(=O)Nc3ccc(Cl)cc3)c(-c3ccc(Br)cc3)c2c1N (stereo unspecified)	x	6%	i	u
Cc1nc2c(-c3ccccc3)c(C)nn2c(C)c1CCC(=O)N1CCN(c2ccc(F)cc2)CC1	x	14µM*	i	i
COc1ccc2c(c1)O/C(=C\c1ccco1)C2=O	8%	21%	i	i
SMILES	aSyn yeast inh	TDP-43 yeast inh	Abeta yeast res	FUS yeast rescue
Cc1ccc(N=Cc2ccc[nH]2)c(O)c1	-2%	-23%	i	35µM*
COc1cc(NC(=O)CCC(=O)O)nc(OC)n1	1%	-6%	i	i
CC(=O)N1CCN(CC(O)COc2ccc(S(=O)(=O)N3CCOCC3)cc2)CC1 (stereo unspecified)	-7%	0%	i	i
COC(=O)/C(=C1/Oc2cc(C)oc(=O)c2S1)C(F)(F)F	1%	8.9µM*	i	x
COc1nc2ccccc2nc1N1CCN(Cc2ccc3c(c2)OCO3)CC1	1%	14µM*	i	i
Cc1ccccc1-n1c(SCC(=O)N/N=C/C=C/c2ccccc2[N+](=O)[O-])nc2ccccc2c1=O	1%	-19%	i	i

Assay outcomes: PubChem BioAssay, National Center for Advancing Translational Sciences (NCATS)
